Compound activity as filed in PubChem BioAssay.
An excerpt weighted towards active compounds, which were near 4.1% of everything screened.
MazEF act: activators of E. coli MazEF toxin-antitoxin RNase, primary screen, biochemical, fluorescence, uHTS | Endoribonuclease toxin MazF (Escherichia coli (strain K12)), P0AE70 | FAM/BHQ RNA-DNA oligo cleavage fluorescence, 5 h | activation, % at 20 µM | hit rate 0.32% among 350,000 | AID 504720, 2011; in the data active = activation above about 50%
Target sequence (P0AE70 whole entry, looked up): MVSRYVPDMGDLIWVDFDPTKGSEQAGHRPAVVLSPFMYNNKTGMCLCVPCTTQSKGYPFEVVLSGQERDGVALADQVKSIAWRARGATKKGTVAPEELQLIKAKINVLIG
BoNT A protease: BoNT/A light chain protease inhibitors, primary screen, biochemical, flow cytometry, MLPCN library | multiplex microsphere protease substrate cleavage | inhibition, % at 10 µM | hit rate 0.17% among 360,000 | AID 588499, 2011; note: plate controls were buffer without enzyme for full effect and enzyme alone for no effect
Anthrax LF inh2: Bacillus anthracis LF protease inhibitors, primary screen, biochemical, multiplex microsphere, MLPCN library. Lethal factor (Bacillus anthracis), P15917. multiplex microsphere protease cleavage assay. inhibition, % at 10 µM. hit rate 0.12% among 360,000. AID 588501, 2011; note: plate controls were buffer without enzyme for full effect and enzyme alone for no effect
VHR inh abs: VHR1 phosphatase inhibitors, primary screen, biochemical, absorbance, uHTS; Dual specificity protein phosphatase 3 (Homo sapiens), P51452; recombinant VHR phosphatase, pNPP absorbance; inhibition, % at 13.3 µM; hit rate 0.52% among 290,000; AID 1654, 2009; in the data active = inhibition above about 50%
Target sequence (P51452 whole entry, looked up): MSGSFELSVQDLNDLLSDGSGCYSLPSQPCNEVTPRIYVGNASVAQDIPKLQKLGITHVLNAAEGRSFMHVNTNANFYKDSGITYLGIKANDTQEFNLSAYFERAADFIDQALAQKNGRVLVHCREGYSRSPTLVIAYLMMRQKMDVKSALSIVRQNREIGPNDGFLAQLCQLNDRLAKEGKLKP
Autofluor counter: flagged as autofluorescent in microsphere protease counterscreen | compound autofluorescence counterscreen, microsphere flow cytometry; active compounds read high | fluorescence intensity (test concentration not listed) | hit rate 3.1% among 360,000 | AID 624483; in the data active = fluorescence intensity above about 16000; inconclusive = no clear call, values can overlap the other calls
BoNT F protease: BoNT/F light chain protease inhibitors, primary screen, biochemical, flow cytometry, MLPCN library; inhibition, % at 10 µM; hit rate 0.22% among 360,000; Multiplex microsphere protease cleavage assay; in the data active = inhibition above about 35%, passing the limit was not always enough; inconclusive = no clear call, values can overlap the other calls; note: plate controls were buffer without enzyme for full effect and enzyme alone for no effect
* = called active by the depositor; ? = inconclusive; / = no result shown. Cut-off read from the data, not from the text of the source, unless noted: active = inhibition above about 30%; inconclusive = no clear call, values can overlap the other calls; inactive = below that.

SMILES	MazEF act	BoNT A protease	Anthrax LF inh2	VHR inh abs	Autofluor counter	BoNT F protease
CCOc1ccc2nc(SCC(=O)N3CCCc4ccccc43)sc2c1	2	?	-6	6	21324*	2
COc1cccc(NC(=O)CN2C(=O)C3(OCCCO3)c3ccccc32)c1	-1	?	-3	17	22688*	1
CCC(C)NC(=O)CSc1ccc(S(=O)(=O)N(C)C2CCCCC2)cn1 (stereo not drawn)	2	2	1	/	5611	-1
CC1(C)CC(=O)c2sc(NC(=O)C3CC3)nc2C1	1	0	-4	-4	5400	-6
O=C(CC1(O)C(=O)Nc2ccccc21)c1ccc2c(c1)OCO2 (stereo not drawn)	-5	0	-2	-6	8963	2
COc1ccccc1-c1oc2ccccc2c1C#CC(C)(C)O	-5	-1	-9	/	4241	-4
N=c1c(S(=O)(=O)c2ccccc2)cc2c(=O)n3ccccc3nc2n1CCCN1CCOCC1	28	1	-8	18	3900	0
CN(Cc1ccccc1)C(=O)CSc1nc2ccccc2c(=O)n1Cc1ccco1	0	-1	-7	-28	9142	-12
Cc1ccsc1C(=O)N1CCC1(C)C(=O)NS(=O)(=O)c1cccc(F)c1 (stereo not drawn)	/	-1	-7	/	3935	-4
CN1CC=C2C(C#N)=C(N)C(C#N)(C#N)[C@H](c3ccoc3)[C@H]2C1	-89	1	0	14	2574	-22
CN(C)CC(=O)c1ccc(-c2ccccc2)cc1	1	1	1	2	20222*	2
CC(=O)Nc1ccc(S(=O)(=O)NC(C)(C#N)C2CC2)cc1 (stereo not drawn)	0	2	-3	-12	3569	-15
CN(C)CCCN(C(=O)COc1ccc(Cl)cc1)c1nc2cc3c(cc2s1)OCO3	50	/	/	24	/	/
Cc1nc(C(=O)Nc2cccc(Cl)c2)nn1-c1cc(OC(C)C)c(Cl)cc1Cl	-1	?	0	6	23251*	-4
CCc1ccc(Nc2n[n+](C)c(-c3ccncc3)s2)cc1	3	0	-2	13	3990	2
NCC12CC3CC(C1)CC(CN)(C3)C2	-3	0	-3	5	23074*	-7
Cc1nnc(NC(=O)CCN2C(=O)/C(=C\c3ccccc3)SC2=S)s1	-11	-1	2	38	4420	-7
COc1ccc(-c2nc(C3CCCCC3)no2)cc1OC	-10	1	1	16	22056*	2
COc1ccc(CCNC(=O)CC(C)S(=O)(=O)c2ccc3c(c2)NC(=O)CO3)cc1OC (stereo not drawn)	10	0	2	59*	5216	-2
COc1ccc(CN2C(=O)NC3(CCCCC3)C2=O)cc1F	-5	?	-1	-2	22242*	1
CCOC(=O)C1=NNC(=O)C1	4	0	-9	/	3512	-4
CCOC(=O)c1sc2c(c1C)c(=O)c(C(=O)OCC)cn2CC	9	1	-4	16	19706*	4
Cc1ccc(Nc2nc(N3CCOCC3)nc(N3CCOCC3)n2)cc1	2	1	3	51*	8067	6
CCC(=O)Nc1ccc(C(=O)NNC(=O)CCCCC(=O)NNC(=O)c2ccc(NC(=O)CC)cc2)cc1	1	0	-3	/	2882	-2
Cc1ccc(NC(=O)c2cccc(N3C(=O)C4C5CCC(C5)C4C3=O)c2)c(C)c1 (stereo not drawn)	3	0	0	-18	2470	1
COc1ccc(CCNC(=O)C2CCN(S(=O)(=O)c3ccc(C)cc3)CC2)cc1	-24	-5	8	9	3872	-13
CC(C)n1cc(/C=C/c2cc[n+](C)cc2)c2ccccc21	69*	-10	2	13	7713	?
O=C(CCSc1nccn1Cc1ccccc1)N1CCOCC1	-2	6	-6	16	20488*	7
